Data taken from ChEMBL document CHEMBL3988442, “University of Dundee, Small-Polar-MMV Screening Library” (2021).
In all, about 48,000 compounds went through this assay and about 13,000 (27%) showed an effect of 50% or more. Some of the results follow.

What follows are compounds tested on Wolbachia pipientis (assay: Anti-Wolbachia Cell-Based Screen). Conditions: 5 µM.
Type: functional
Design: scale not given: in the data most compounds retested in dose-response had high values

| Compound | Percent Effect |
| --- | --- |
| Cc1cccc(CNCc2ccc(NC(=O)NC(C)C)cc2)c1 | 97.74% |
| COc1ccc(CC(=O)N2CC[C@@H]3[C@H](CC2)N(C)CCS3(=O)=O)cc1.O=C(O)C(F)(F)F | 16.94% |
| O=C(O)C(F)(F)F.O[C@@H]1CCN(CC2CCOC2)[C@H]1Cc1ccccc1 (stereo partly drawn) | -6.584% |
| Cc1cc(CS(=O)(=O)N(C)C(C)c2ccc(Cl)cc2)on1 (stereo not drawn) | 1.246% |
| COc1ccc(-c2noc([C@@H]3C[C@H](NC(=O)NC(C)C)CN3C)n2)cc1 | 2.003% |
| Cc1occc1C(=O)N1CCCN(Cc2nccn2C)CC1 | 92.51% |
| CCCNc1ncc(CN2CCC3(CC2)CNC(=O)C3)cn1 | -5.134% |
| COc1ccc2c(c1)C(=O)N(C)C1(CCN(CC3CC3)CC1)N2 | -12.56% |
| CC(C)C(O)CNC(=O)Nc1ccc(F)c(Cl)c1 (stereo not drawn) | 4.966% |
| CN1CCN(C(=O)c2ccc(=O)n(C)c2)c2ccccc21 | 6.731% |
| COc1nc2ccccc2cc1CN1CCC(CNS(C)(=O)=O)C1 (stereo not drawn) | -1.226% |
| COc1nccnc1N1CCN(Cc2ccc3c(c2)OCO3)C(=O)C1 | -4.11% |
| CN(C)C(=O)c1cccc(NC(=O)Cc2cc(F)ccc2F)n1 | -6.771% |
| CC(=O)Nc1ccc(Cl)c(C(=O)N(C)C(C)c2nccs2)c1 (stereo not drawn) | 18.16% |
| Cc1cnc(CNc2ccc(C(=O)NCc3ccco3)cc2C)o1 | -1.967% |
| CC(C)NC(=O)C1CN(C(N)=O)Cc2ccnn2C1 (stereo not drawn) | -7.077% |
| CN(C)c1ccc(C(=O)N2CCCC(n3cncn3)C2)nn1 (stereo not drawn) | 102.9% |
| Cc1cccc(C2(C(=O)NCC(C)CN3CCCC3=O)CC2)c1 (stereo not drawn) | -2.528% |
| O=C(O)C(F)(F)F.O=C(c1ccccn1)N1CCn2cnc(COCC3CC3)c2C1 | 22.66% |
| Cc1cc(CN(Cc2cccs2)CC2CCCO2)no1 (stereo not drawn) | -7.251% |
| Cc1ccc(C(=O)NCCC(C)C)cc1NS(C)(=O)=O | -0.7863% |
| Cc1ccc(C(=O)NC2CCCN(S(C)(=O)=O)C2)c(=O)[nH]1 (stereo not drawn) | 107.3% |

| Compound | Percent Effect |
| --- | --- |
| COCc1c(C(=O)N2CCCC(C(=O)c3ccccc3)C2)noc1C (stereo not drawn) | 18.29% |
| CC(C)(C)c1nnc(CNc2c(F)cccc2-n2cccn2)o1 | -0.1409% |
| CNC(=O)Cc1noc(-c2cc3c(s2)CCCCCC3)n1 | -5.82% |
| Cn1cnc2c1CCN(Cc1noc(-c3ccccc3)n1)C2 | 2.267% |
| Cc1noc(C2(C)CCCN(C(=O)C(C)C)C2)n1 (stereo not drawn) | 123% |
| COc1cccc(Cn2c(=O)n(C)c(=O)c3sccc32)c1 | -18.58% |
| CCc1ccc(C(=O)N2CC[C@](C)(O)[C@H](C)C2)[nH]1 | -16.61% |
| CCN1CCCN(c2ncccc2C(=O)N2CCCCC2)CC1 | -13.17% |
| COCCc1noc(CN2CC(C)(c3ccccc3)CCC2=O)n1 (stereo not drawn) | -4.269% |
| Cc1nn(CCC#N)c(C)c1CCC(=O)N(C)Cc1ccsc1 | 21.07% |
| Cc1cc(C(=O)N2CCCC(C)C2)ccc1NCc1nc(C2CC2)no1 (stereo not drawn) | 111.9% |
| Cc1cnccc1-n1nc(C(C)C)nc1CCN(C)S(C)(=O)=O | -12.77% |
| CN(C)c1ccc(C(=O)N2CCCN(Cc3cscn3)CC2)nn1 | 113.8% |
| CN(C)CCNC(=O)c1cc2n(n1)CCN(C(=O)c1ccco1)C2 | -13.42% |
| CN(c1cccc2ccccc12)S(=O)(=O)c1cc(C(=O)O)cs1 | -12.64% |
| Cc1ccc2nc3n(c2c1)[C@@H](CNCc1nccs1)COC3 | -1.407% |
| CCN(CC)C(=O)N1CCN(C2=NCC(C)S2)CC1 (stereo not drawn) | -3.513% |
| CCn1cc(CN2CCc3nc(-c4ccccn4)nc(O)c3C2)cn1 | 107.7% |
| CCN(CC)C(=O)N1CCN(C(=O)C2CCCc3[nH]ncc32)CC1 (stereo not drawn) | -7.717% |
| Cc1ccccc1COCCOCn1c(C)cc(=O)[nH]c1=O | 116.8% |
| CSCc1ccc(C(=O)N2CCN(CC(C)O)CC2)cc1 (stereo not drawn) | 99.74% |
| CCc1cnc(N2C[C@H](OCc3csc(C)n3)[C@H]3COC[C@H]32)nc1.O=C(O)C(F)(F)F.O=C(O)C(F)(F)F | 4.189% |

| Compound | Percent Effect |
| --- | --- |
| Cc1cc(C)n(CC(C)NCc2cnc3c(C)cccn23)n1 (stereo not drawn) | -11.8% |
| Cc1ccnn1-c1ccc(C(=O)N2CCN(c3cnccn3)CC2)cc1 | 15.98% |
| Nc1no[n+]([O-])c1C(=O)NCc1ccccn1 | 131.2% |
| O=S(=O)(C1CC1)N1CCc2ncc(Cn3cncn3)n2CC1 | -7.39% |
| COCCN1C[C@@H]2CN(Cc3ccoc3)CCC[C@]2(C(=O)O)C1.O=C(O)C(F)(F)F.O=C(O)C(F)(F)F | -3.751% |
| CN(C)C1CCN(Cc2cnc(S(C)(=O)=O)n2CC2CCCCC2)C1 (stereo not drawn) | -18.29% |
| CCn1c(CN2CCCC2)nnc1C1CCN(Cc2ccc(C)o2)CC1 | 10.89% |
| COc1ccc(C(CC(=O)O)NC(=O)c2cc(C)on2)cc1 (stereo not drawn) | 2.487% |
| CCC(C)(CC(=O)OC)NCc1noc(C)n1 (stereo not drawn) | -21.8% |
| COCC1c2nnn(CC3CC3)c2CCN1C(=O)c1cc(C)on1 (stereo not drawn) | 18.93% |
| CS(=O)(=O)NCc1cncc2c1CCN(C(=O)c1ccccn1)C2 | 100.5% |
| Cc1nnc(CN(C)S(=O)(=O)c2ccc(Br)cc2Cl)n1C | 5.813% |
| Cc1cc(C(=O)N2C[C@@H](CN(C)CCN(C)C)[C@@H](CO)C2)nc(C)n1 | -17.75% |
| COC(=O)CN(CC1CCOC1)C1CC1 (stereo not drawn) | -11.06% |
| COCC1CN(C(=O)c2ccc(C)o2)Cc2nccn2C1 (stereo not drawn) | -22.35% |
| Cc1cn2nc(N3CCCC3CC(C)(C)C)sc2n1 (stereo not drawn) | 1.66% |
| c1cnn(CC2CCCN2Cc2nc(-c3ccoc3)no2)c1 (stereo not drawn) | -2.106% |
| CCn1nc(CC(C)C)cc1C(=O)N1CCC2(CC1)[C@H](O)C[C@@H]2O | -14.19% |
| Cn1cc(N2CCC(NC(=O)c3ccccc3Cl)C2=O)cn1 (stereo not drawn) | -3.21% |
| CCC(CO)N(Cc1ccco1)C(=O)c1ccccc1NC (stereo not drawn) | -1.044% |
| CC(C(=O)N(C)Cc1ccco1)n1cncn1 (stereo not drawn) | 14.16% |
| Fc1cnc(N2CCN(Cc3ccc(-c4cc[nH]n4)o3)CC2)nc1 | 10.27% |

| Compound | Percent Effect |
| --- | --- |
| CC1CCN(S(=O)(=O)N2CCc3sccc3C2)CC1 | 3.018% |
| COc1ccc(C(C)NC(=O)Cn2ccc(=O)n(C)c2=O)cc1F (stereo not drawn) | 127.2% |
| O=C(CCC(=O)N1CCOCC1)NCc1cccnc1-n1cccn1 | 4.294% |
| CCOCCCNC(=O)CN(c1cccc(F)c1)S(C)(=O)=O | 112.7% |
| COc1cccc(CC(C)NC(=O)c2ccc(CNC(C)=O)cc2)c1 (stereo not drawn) | -2.536% |
| CCCS(=O)(=O)Nc1ccc2c(c1)OCC(C)(C)C(=O)N2C | -9.167% |
| Cc1cc(C)c(C(=O)N2CCC3(CCCN(CC(C)(C)C)C3)C2)[nH]1 (stereo not drawn) | -1% |
| CCc1ccc(NC(=O)CC2Cn3ncnc3NC2=O)cc1 (stereo not drawn) | 123.1% |
| Cc1nc(NC(=O)COCC(F)(F)F)ccc1Br | 2.547% |
| Cc1cc(=O)[nH]c(=O)n1Cc1ccccc1 | -6.606% |
| COc1ncc(CN(C)C2CCN(C(C)C)CC2)cn1 | 134.1% |
| CC1(C)CNC(=O)c2nc(CCN3CCC(C(N)=O)CC3)[nH]c2C1 | -47.56% |
| CCc1nc(CNCC2CCCN2c2cccnn2)no1 (stereo not drawn) | 94.84% |
| CC(C)NC(=O)NC(=O)C(C)N1CCN(C2CCN(C(C)C)CC2)CC1 (stereo not drawn) | -25.53% |
| Cn1cccc(NC(=O)COc2ccc(Cl)cc2)c1=O | -8.548% |
| Cc1ccc(-c2cc(N)c(=O)n(CC(=O)NCC3CCCCC3)n2)s1 | -12.04% |
| CC(c1cc(F)ccc1F)N(C)CCS(=O)(=O)CCC(N)=O (stereo not drawn) | -2.852% |
| CC(C)NC(=O)N(Cc1cc(O)nc2ccccc12)C(C)C | 134.4% |
| Nc1ncccc1C(=O)NCc1cccc(Cl)c1 | 135.3% |
| CCN(CC1CCCCO1)C(=O)CCNC(=O)c1ccccc1F (stereo not drawn) | 0.5335% |
| OCCOc1nc(-c2ccccc2Cl)no1 | -14.24% |
| CCOC1CCN(C(=O)c2cc(-c3ccc(Cl)cc3)on2)CC1 | -1.009% |

| Compound | Percent Effect |
| --- | --- |
| COc1ccc(Br)cc1SCCC(N)=O | 101.3% |
| Cc1nc(-c2c(C)noc2C)cc(C2CCN(CC(=O)N(C)C)CC2)n1 | 77.89% |
| Cc1ccc(CN(Cc2c[nH]cn2)C2CC(C)(C)NC(C)(C)C2)o1.O=C(O)CC(O)(CC(=O)O)C(=O)O | 1.098% |
| Cc1cc(C)c2c(N3CCC(C(=O)N4CCCC4)CC3)ncnc2n1 | 96.05% |
| CN1CC[C@H]2[C@H](C[C@@H](CN3CCCC3)N2c2nccs2)C1.O=C(O)C(F)(F)F.O=C(O)C(F)(F)F.O=C(O)C(F)(F)F | 105.1% |
| Cc1nc(CNc2ncc(Br)cn2)n[nH]1 | -4.306% |
| CN(C)C(=O)N1CCC2(CC1)CNc1ccc(F)cc12.Cl | -3.877% |
| Cn1cnc(S(=O)(=O)N2CCN(CC3CC3)c3ncccc3C2)c1.O=C(O)C(F)(F)F.O=C(O)C(F)(F)F | -19.75% |
| CN(C(=O)c1ccccc1F)[C@@H]1CC[C@@H](O)[C@@H]1O | 107.7% |
| CC(C)c1nc(-c2ccc(=O)[nH]n2)n(-c2ccc3c(c2)OCO3)n1 | -26.15% |
| CN(C)C(=O)CCS(=O)(=O)Cc1cc(Cl)c2c(c1)OCCO2 | 3.114% |
| Cc1ccc(CN(C)Cc2nc3ccc(F)cc3[nH]2)cn1 | 92.16% |
| CC(NC(=O)Nc1ccccc1CN1CCOCC1)c1nnc(N)s1 (stereo not drawn) | 1.041% |
| CCCNC(=O)CNc1cc(C(=O)N2CCSCC2)ccc1C | -10.89% |
| O=C(NCc1csc(Br)c1)Nc1cn[nH]c1 | 91.45% |
| CCc1c(C)sc2ncnc(N3CCN(C4CCOCC4)CC3)c12 | 8.782% |
| COc1ccc(CN(C(=O)C(C)C)c2cnn(C)c2)c(OC)c1 | -18.73% |
| CC(C)N(C)S(=O)(=O)N(Cc1cccs1)Cc1cccs1 | -8.549% |
| O=C(O)C(F)(F)F.O=C(O)c1c(-c2cncnc2)ncc2c1CCN(CC1CCOC1)C2 (stereo not drawn) | 114.1% |
| O=C1CCC2(CCCN(c3ncnc4[nH]cnc34)C2)CN1CCCO (stereo not drawn) | -3.767% |
